Some test systems named below: NCI-H23 lung; NCI-H226 lung; NCI-H322M lung; HOP-62 NSCLC; NCI-H460 lung; HOP-92 NSCLC; NCI-H522 lung; A549/ATCC NSCLC; 786-0 renal; COLO 205 colon.
Common to all, as to test: NCI-60 one-dose screen, 48 h (100 = growth as untreated, 0 = no growth, -100 = all killed)
Details in all cases: 10 µM unless noted

The panel holds about 83,000 compounds, 20% with a hit somewhere; the sample as a whole holds those more often.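 Treatment: one concentration, 48 hours, 96-well format. Scoring: percent growth, with anything below 10 considered active.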 Unmarked numbers belong to inactive results. Active and inactive are the calls of the source.

`N#Cc1c(-c2ccc(Br)cc2)nc2n[nH]c(-c3ccc(Br)cc3)c2c1-c1ccc(C(F)(F)F)cc1`: the growth is 15% in the assay with NCI-H23 lung; 21.7% in the assay with NCI-H226 lung; 43.1% in the assay on NCI-H322M lung; 40.3% with HOP-62 NSCLC; 3.96% (active) in the assay with NCI-H460 lung; -17.3% (active) with HOP-92 NSCLC. In addition, the growth in the assay on NCI-H522 lung is 10.1%; in the assay on A549/ATCC NSCLC, 27.4%; in the assay on 786-0 renal, 27.6%; in the assay with COLO 205 colon it was -70.5% (active).
`COc1ccc(-c2nnc3ccc(N/N=C/c4ccc(O)cc4)nn23)cc1`: the growth in the assay on NCI-H23 lung is 32.5%; in the assay with NCI-H226 lung it was 77.5%; in the assay on NCI-H322M lung, 61.9%; in the assay with HOP-62 NSCLC, 88.4%; with NCI-H460 lung, 44.3%; in the assay on HOP-92 NSCLC it was 31.3%. In addition, the growth in the assay with NCI-H522 lung is 46.7%; in the assay with A549/ATCC NSCLC it was 58.5%; with 786-0 renal, 22.9%; in the assay on COLO 205 colon it was 56.5%.
Take `COc1ccc2c(c1)C(=N/N=C(\C)c1ccc(OC)c(S(N)(=O)=O)c1)C(=O)N2`: the growth in the assay on NCI-H23 lung was 94.1%; with NCI-H226 lung, 89.3%; in the assay on NCI-H322M lung it was 94%; in the assay on HOP-62 NSCLC, 89.1%; in the assay with NCI-H460 lung, 101%; with HOP-92 NSCLC it was 79%. The growth with NCI-H522 lung was 84%; in the assay with A549/ATCC NSCLC it was 94%; in the assay with 786-0 renal, 97.9%; in the assay on COLO 205 colon, 98.7%.
As for `CC12CC[C@@H]3[C@]4(C)COC(c5c(F)cccc5F)O[C@@H]4CC[C@@]3(C)[C@@H]1CC(C1=CCOC1=O)O2` (stereo not given in full), the growth is 62.1% with NCI-H23 lung; 63.6% in the assay on NCI-H226 lung; 79.9% in the assay on NCI-H322M lung; 56.2% in the assay on HOP-62 NSCLC; 96.3% with NCI-H460 lung; -3.83% (active) in the assay with HOP-92 NSCLC. The growth is 55.4% in the assay with NCI-H522 lung, 70.3% with A549/ATCC NSCLC, 46.8% in the assay with 786-0 renal and 91.7% with COLO 205 colon.
With `O=C(/C=C/c1ccc(-c2ccccc2)cc1)c1nc2ccccc2n1Cc1ccc(F)cc1`, the growth in the assay with NCI-H23 lung was 47.5%; in the assay on NCI-H226 lung it was -13.9% (active); in the assay on NCI-H322M lung, 64.5%; with HOP-62 NSCLC it was 36.1%; in the assay on NCI-H460 lung, 36.5%; in the assay with HOP-92 NSCLC, 35.4%. The growth with NCI-H522 lung was 64.1%; in the assay on A549/ATCC NSCLC, 61.9%; in the assay on 786-0 renal it was 30.7%; in the assay with COLO 205 colon, 48.9%.
Take `C=Cn1cc(C(=O)O)c(=O)c2cc(F)c(N3CCN(c4nccc(-c5nccs5)n4)CC3)cc21`: the growth is -60.5% (active) in the assay with NCI-H23 lung; -20.5% (active) with NCI-H226 lung; -14.5% (active) in the assay with NCI-H322M lung; -34.4% (active) in the assay with HOP-62 NSCLC; 9.63% (active) in the assay with NCI-H460 lung; -32.7% (active) with HOP-92 NSCLC. For the same compound, the growth is -76.6% (active) in the assay with NCI-H522 lung, -34.3% (active) in the assay with A549/ATCC NSCLC, -22.3% (active) with 786-0 renal and -61.5% (active) in the assay on COLO 205 colon.
For `CSc1ccccc1NC(=O)c1ccc2nnn(/C(C#N)=C/c3ccccn3)c2c1`, the growth in the assay on NCI-H23 lung was -96.6% (active); in the assay on NCI-H226 lung, -94.6% (active); in the assay on NCI-H322M lung it was 40.5%; in the assay on HOP-62 NSCLC, 6.29% (active); in the assay with NCI-H460 lung it was -44% (active); in the assay on HOP-92 NSCLC, -80.8% (active). Further, the growth with NCI-H522 lung is -96.4% (active); with A549/ATCC NSCLC, -27.2% (active); with 786-0 renal, -98.5% (active); with COLO 205 colon it was -83.1% (active).
In the case of `COc1cc2c(c(OC)c1OC)C(=O)CC(c1cccc(NC(=O)c3cccc([N+](=O)[O-])c3)c1)O2` (stereo not given), the growth with NCI-H23 lung is 38.2%; in the assay with NCI-H226 lung, 38.4%; with NCI-H322M lung, 63.3%; in the assay with HOP-62 NSCLC, 47.9%; in the assay on NCI-H460 lung, 35.4%; with HOP-92 NSCLC it was 17%. In addition, the growth in the assay on NCI-H522 lung was -7.5% (active); in the assay with A549/ATCC NSCLC it was 43.8%; with 786-0 renal it was 59.7%; in the assay with COLO 205 colon, 51.8%.
Take `O=C(COc1ccc(NC(=O)Nc2ccc(Cl)c(Cl)c2)cc1)N=Nc1c(O)[nH]c2ccc([N+](=O)[O-])cc12`: the growth in the assay with NCI-H23 lung was 62.1%; in the assay with NCI-H226 lung, 90.1%; in the assay with NCI-H322M lung, 85.3%; in the assay on HOP-62 NSCLC, 76.4%; with NCI-H460 lung, 3.51% (active); with HOP-92 NSCLC, 94%. For the same compound, the growth with NCI-H522 lung is 61.1%; with A549/ATCC NSCLC it was 62.4%; in the assay on 786-0 renal, 53.7%; in the assay on COLO 205 colon, 14.3%.
As to `CN(C)CCOc1ccc(C(=O)C2[C@H](c3ccc(Cl)cc3)[C@@H](c3ccccc3)NC23C(=O)Nc2ccc(Br)cc23)cc1` (stereo not given in full), the growth is -2.68% (active) in the assay on NCI-H23 lung; 43.7% in the assay with NCI-H226 lung; 53.7% with NCI-H322M lung; 75.9% in the assay with HOP-62 NSCLC; -78.1% (active) in the assay on NCI-H460 lung; 23.5% with HOP-92 NSCLC. For the same compound, the growth in the assay on NCI-H522 lung was -2.86% (active); in the assay with A549/ATCC NSCLC, 4.59% (active); in the assay on 786-0 renal, -72.5% (active); with COLO 205 colon, -69% (active).
As to `Nc1nc(C(F)(F)F)cs1`, the growth is 104% in the assay on NCI-H23 lung; 98.9% with NCI-H226 lung; 104% with NCI-H322M lung; 101% in the assay on HOP-62 NSCLC; 107% in the assay with NCI-H460 lung; 107% in the assay on HOP-92 NSCLC. Moreover, the growth in the assay with NCI-H522 lung is 98.3%; in the assay with A549/ATCC NSCLC, 103%; in the assay on 786-0 renal, 98.4%; in the assay on COLO 205 colon it was 114%.
For `CN(C)CCOc1ccc(C(=O)C2[C@H](c3ccc(Cl)cc3)[C@@H](c3ccccc3)NC23C(=O)Nc2ccccc23)cc1` (stereo not given in full), the growth in the assay on NCI-H23 lung is 79.6%; with NCI-H226 lung it was 72%; in the assay on NCI-H322M lung, 82.5%; in the assay with HOP-62 NSCLC it was 84.2%; with NCI-H460 lung, 9.91% (active); with HOP-92 NSCLC it was 21.4%. Further, the growth in the assay on NCI-H522 lung is 89.6%; in the assay on A549/ATCC NSCLC, 48.1%; in the assay on 786-0 renal, 40.8%; in the assay with COLO 205 colon it was -63.2% (active).
On to `CN(C)c1ccnc(CNCCSC2(c3ccc(C(F)(F)F)cc3)c3ccccc3C=Cc3ccccc32)c1`, for which the growth in the assay with NCI-H23 lung is -39.1% (active); with NCI-H226 lung it was 25.9%; with NCI-H322M lung it was 42.9%; with HOP-62 NSCLC, 17.2%; in the assay with NCI-H460 lung, -89.4% (active); in the assay with HOP-92 NSCLC, -10.1% (active). For the same compound, the growth is -64.9% (active) with NCI-H522 lung, 2.72% (active) in the assay on A549/ATCC NSCLC, -22.4% (active) in the assay on 786-0 renal and -82.3% (active) in the assay on COLO 205 colon.

These data come from PubChem BioAssay (NCI).
